Most compounds without a hit are left out; they make up all but 8% or so of the library.
KB-V1 cytotox – KB-V1 MDR subline cytotoxicity. KB-V1 MDR cells viability, CellTiter-Glo, 72 h. Potency, µM (doses to about 46.1 µM), hits mostly cytotoxic. actives 3.4% (n = 400,000). AID 1347076; also: % is scaled to controls: 0 for no effect and ±100 for the full control effect; nearly all actives have a fitted effect of over 60% in size
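Compound-treated KB-V1 multidrug-resistant cells, 72 h, 37 degrees C; viability by CellTiter-Glo. Fitted qHTS curves give the values.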
SW480 rereplic – induces DNA re-replication in SW480 colon adenocarcinoma cells | SW480 DNA re-replication, Hoechst DNA content imaging, 48 h | Potency, µM (highest dose often 46.1 µM), without a hit: at the highest dose re-replication activation, most hits filed as activators | actives 1.8% (n = 340,000) | AID 624297; also: % of control where 0% means no effect; nearly all actives have a fitted effect of over 55% in size
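Compounds, transferred as 23 nL by pin tool, were incubated with cells for 48 hr; DNA content per nucleus was then quantified by Hoechst staining and fluorescence plate imaging.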
MCF10A rerep – inducers of DNA re-replication in MCF 10A breast cells. MCF 10A DNA re-replication, Hoechst nuclear intensity, 48 h. AID 624296. actives 2.9% (n = 350,000). Potency, µM (titrated, usually from 46.1 µM), for inactives: at the top dose activity, positive = re-replication, most hits filed as activators; also: % of control where 0% means no effect; nearly all actives have a fitted effect of over 50% in size
HT1080-NT tox – kills 2HG-producing HT-1080-NT fibrosarcoma cells; HT-1080-NT fibrosarcoma viability, CellTiter-Glo ATP luminescence, 48 h; Potency, µM (top dose mostly 46.1 µM), for inactives: at the highest dose activity, negative = less viability, hits mostly cytotoxic; actives 1.6% (n = 360,000); AID 686970;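 also: NT is the 2HG producing partner of a matched IDH1 knockdown line; 0% = DMSO-treated cells and -100% = media-only wells without cells; nearly all actives have a fitted effect of over 55% in size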
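Viability of the 2HG-overproducing fibrosarcoma line after 48 hours of compound exposure at 37 degrees C was determined by luminescence with CellTiter-Glo, and concentration-effect curves were then fitted and categorized.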
KB-3-1 tox – kills parental KB-3-1 adenocarcinoma cells; KB-3-1 viability, CellTiter-Glo ATP luminescence, 72 h; actives 1.4% (n = 400,000); Potency, µM (highest dose often 46.1 µM), actives largely listed as cytotoxic; also: % is scaled to controls: 0 for no effect and ±100 for the full control effect; nearly all actives have a fitted effect of over 60% in size
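Cytotoxicity measured as CellTiter-Glo luminescence after 72 h at 37 C. Compound titrations were pinned onto drug-naive KB-3-1 parental adenocarcinoma cells grown in DMEM with 10% FBS, and normalized data fitted to concentration-response curves.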
HT1080 IDH1KD tx – kills HT-1080 cells with IDH1 knockdown; HT-1080 IDH1 knockdown viability, ATP luminescence, 48 h; Potency, µM (titrated, usually from 46.1 µM), inactives show top-dose activity, negative = toxicity, hits mostly cytotoxic; actives 2% (n = 360,000);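 also: 0% = DMSO wells and -100% = cell-free medium wells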
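Viability of IDH1-knockdown HT-1080 fibrosarcoma cells was assessed by CellTiter-Glo after 48 h at 37 °C with titrated compound; concentration-effect curves were classified by fit quality and response size.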
Starred values were filed as active, the others as inactive; i = inactive; ? = inconclusive; · = not tested or not shown; [ ] = remark or other dose. Calls follow the shape of the dose curve; as a rule, active = well fitted curve in the direction sought with a large enough effect; inconclusive = small, poorly fitted or top-dose-only effect, or another doubt; inactive = no such curve, though single readings can be large; an effect the other way counts as inactive or inconclusive. Potency is read from the fitted curve at half-maximal effect.

SMILES | KB-V1 cytotox | SW480 rereplic | MCF10A rerep | HT1080-NT tox | KB-3-1 tox | HT1080 IDH1KD tx
Cc1onc(-c2ccccc2Cl)c1C(=O)Nc1ccc(-c2cn3cccnc3n2)cc1 | ? | 0.0% | -2.6% | 0.9% | i | -5.2%
COc1cccc(-c2ccc(NC(=O)C3CCCN(Cc4cnn(C(C)C)c4)C3)cc2)c1 (centres undefined) | i | ? | 18.4µM* | 18.4µM* | ? | ?
N#C/C(=C(/O)c1ccc(C(=O)c2ccccc2)cc1)c1nc2ccccc2[nH]1 | i | 23.1µM* | 22.3% | 16.7% | i | 7.2%
COc1cc2c(cc1OC)C(c1ccccc1)N(C(=O)CCl)CC2 (centres undefined) | 9.2µM* | 16.4µM* | 16.4µM* | ? | 4.11µM* | ?
Cc1cc(N2CCN(C)CC2)nc2ccc(NC(=S)NCCN3CCc4ccccc4C3)cc12 | i | ? | ? | -10.6% | i | -26.1%
Cn1c(N)c(C(=O)N/N=C/c2ccccc2)sc1=S | i | ? | 23.1µM* | -12.8% | i | -2.7%
CSc1ccc(CNC(=O)Cc2ccc(NC(=O)C3=C(C)OCCS3)cc2)cc1 | ? | 1.2% | ? | ? | 5.8µM* | 16.4µM*
CCOc1ccc(N2C(=O)CC(SCCN)C2=O)cc1 (centres undefined) | i | -3.7% | -188.0%[0.0737 µM] | 6.8% | i | 10.5%
O=C(O)Cn1c(CCS(=O)(=O)c2ccc(Br)cc2)nc2ccccc21 | i | -3.2% | -12.1% | 7.9% | i | 24.3%
NS(=O)(=O)c1ccc(N2N=C(c3ccccc3)CC2c2cccc(F)c2)cc1 (centres undefined) | ? | 4.11µM* | 2.59µM* | -4.1% | ? | -6.2%
COCCCNc1nnc(Cc2ccc(Cl)cc2)c(=O)[nH]1 | i | ? | 0.517µM* | 0.92µM* | ? | ?
O=[N+]([O-])c1ccccc1S(=O)(=O)N1CCN(c2nc(-c3cccs3)nc3ccccc23)CC1 | i | · | · | · | i | ·
COc1ccc(C(=O)NCC(=O)OCC(=O)c2cccc3ccccc23)cc1 | i | · | · | · | ? | ·
O=C(O)C(Cc1cc(I)c(O)c(I)c1)c1ccccc1 (centres undefined) | · | 7.9% | ? | · | · | ·
O=C(Nc1cc(N2CCOCC2)ncn1)c1ccc(F)cc1 | i | 28.6% | -4.2% | -5.6% | 16.4µM* | -25.6%
O=C(Nc1ccccc1F)NC1CCN(Cc2nnnn2Cc2ccc(F)cc2)CC1 | 14.6µM* | -2.2% | 4.1% | 3.7% | i | 4.0%
COc1ccc(-c2nc3ccccc3c(C(=O)Nc3ccc(S(=O)(=O)Nc4cc(C)on4)cc3)c2C)cc1 | i | ? | 18.4µM* | ? | ? | ?
COC(=O)c1ccc(C(=O)OC)c(NC(=O)c2cnn3c(C(F)F)cc(-c4ccccc4)nc23)c1 | i | · | · | · | i | ·
COc1ccc(N(C(C)C(=O)N2CCC(Cc3ccccc3)CC2)S(C)(=O)=O)cc1 (centres undefined) | 3.66µM* | 1.6% | 29.8% | -1.9% | ? | -21.7%
O=C(CNCc1ccccc1)Nc1ccc(Oc2ccccc2)cc1 | i | 18.4µM* | ? | 7.31µM* | 5.17µM* | 6.51µM*
CN(C)S(=O)(=O)N1CCN(CC(O)COc2ccc(-c3ccccc3)cc2)CC1 (centres undefined) | i | 6.3% | 23.1µM* | -12.8% | i | -7.1%
COc1cc(C(=O)O/N=C2\C=CC(=O)C(C)=C2)cc(OC)c1OC | ? | 5.8µM* | ? | 23.1µM* | ? | ?
Cc1cc(C)c2[nH]c(=O)c(CN(Cc3ccco3)C(=S)NCC3CCCO3)cc2c1 (centres undefined) | i | 0.7% | -0.5% | -16.6% | i | -5.1%
COc1cc(/C=N/NC(=O)COc2c(C)cc([N+](=O)[O-])cc2C)ccc1OC(=O)c1ccccc1 | i | ? | -2.9% | ? | i | 18.4µM*
COc1ccc(Cn2c(C(=O)O)c(CNC3CCC(C)CC3)c3ccc(C)cc32)cc1 (centres undefined) | i | · | · | · | i | ·
SMILES | KB-V1 cytotox | SW480 rereplic | MCF10A rerep | HT1080-NT tox | KB-3-1 tox | HT1080 IDH1KD tx
O=c1c2ccccc2nc(/C=C/c2cccc([N+](=O)[O-])c2)n1CCCO | i | 11.8%[9.22 µM] | 22.9% | -21.8% | i | ?
O=C(N/N=C/c1ccc(O)cc1O)C(=O)N/N=C/c1ccc(O)cc1O | i | 11.6µM* | 6.6% | ? | ? | ?
Cc1cc(C)cc(OCC(=O)NCC(c2ccc(Cl)cc2)N2CCCCC2)c1 (centres undefined) | i | · | · | · | i | ·
Cc1sc2nc3c(SC(C)C(=O)O)cc(C(=O)c4ccccc4O)cn3c(=O)c2c1C (centres undefined) | i | -5.6% | 16.4µM* | 0.8% | i | 3.6%
Cc1ccc(-c2nc(N/N=C/c3ccccc3[N+](=O)[O-])c3ccccc3n2)cc1 | i | 7.31µM* | 13µM* | ? | i | 4.47µM*
COc1ccc2nc(N3CCCCC3)c(C#N)cc2c1 | ? | ? | 16.4µM* | -13.6% | i | -0.7%
CN(C)c1ccc(C=NNC(=O)c2cccc3ccccc23)c(Cl)c1 | 3.66µM* | 18.4µM* | 18.3% | ? | 5.17µM* | ?
CC(=O)Nc1cccc(OCc2cnc(Cl)s2)c1 | ? | 12.6% | 0.146µM* | 8.7% | i | 6.5%
Oc1ccccc1/C=N/Nc1nc2ccccc2o1 | ? | ? | 7.4% | ? | ? | ?
CC(C)N(Cc1ccccc1)C(=O)Cn1ncc2c3ccccc3n(Cc3ccccc3)c2c1=O | i | · | · | · | i | ·
O=C(NCCCn1ccnc1)c1cc2nc(-c3ccc(Br)cc3)cc(C(F)(F)F)n2n1 | i | ? | 14.6µM* | 23.1µM* | i | ?
CCOC(=O)c1ccccc1NC(=O)CSc1ncc(CO)n1Cc1ccc(C)cc1 | i | · | · | · | i | ·
Cc1ccccc1N1C(=O)c2cc(N)ccc2N/C1=C\F | · | -4.5% | -1.7% | · | · | ·
COc1cccc(CN2C(=O)C3(SCC(=O)N3c3ccc(C)c(Cl)c3)c3ccccc32)c1 (centres undefined) | 13µM* | · | · | · | 13µM* | ·
CCN(CC)C(=O)c1sc2nc(-c3cccs3)cc(-c3cccs3)c2c1N | i | 1.2% | ? | 9.7% | i | 1.3%
Cc1ccc(C(=O)c2cn(Cc3ccccc3F)c3cc4c(cc3c2=O)OCO4)cc1 | i | · | · | · | i | ·
Nc1ccc(CC(N)c2csc(Nc3nncc4ccccc34)n2)cc1 (centres undefined) | 23.1µM* | · | · | ? | ? | -25.0%
CC(C)Oc1cc(NC(=O)CSCC(=O)Nc2cccc(C(F)(F)F)c2)c(Cl)cc1Cl | 13µM* | ? | 2.6% | -20.0% | i | ?

Screens: PubChem, National Center for Advancing Translational Sciences (NCATS)
